Hits are enriched below; roughly 15% of the tested compounds scored in any of these assays.
Pf growth 48h – P. falciparum growth inhibition at 48 hours (one generation). P. falciparum luciferase growth in erythrocytes, 48 h. Potency, µM (doses to about 28.7 µM), without a hit: at the top dose activity change, negative = inhibition, actives largely listed as inhibitors. 310,000 compounds, 5.9% hits. AID 504832; note: potency is the fitted concentration of half-maximal effect; % is set by controls: 0 for no effect and ±100 for the full control effect
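First compound was added to culture medium, then infected red cells at 0.1% parasitemia and 2% hematocrit (final). After incubation at 37 C under 5% CO2, luciferase detection reagent was dispensed and light output recorded.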
HCMV inh – human cytomegalovirus inhibition | 410,000 compounds, 4.5% hits | activity change, negative = inhibition, % at 57.5 µM | HFF cells, HCMV-luciferase reporter, 72 h; stronger effect = lower value; in the data active = activity change below about -60%; inconclusive = no clear call, values can overlap the other calls; inactive = above about -39%; note: % is set by controls: 0 for no effect and ±100 for the full control effect
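Steps: HFFs plated, 16 h 37C; compounds added; HCMV-luciferase added to MOI 1 PFU/cell; 72 h 37C; OneGlo reagent, 5 min room temperature; luminescence read, normalized to controls.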
Sm TGR block – S. mansoni TGR enzyme inhibition; Q962Y6; purified TGR, DTNB reduction, TNB absorbance 405 nm; Potency, µM (doses to about 114 µM), without a hit: at the top dose activity change, negative = inhibition, usual class: inhibitors; 360,000 compounds, 3% hits; AID 485364; note: potency is the fitted concentration of half-maximal effect; % is set by controls: 0 for no effect and ±100 for the full control effect; nearly all actives have a fitted effect of over 60% in size
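First, TGR (20 nM dispensed) and NADPH were mixed with compound. Second, a 15 min room-temperature incubation followed. Third, further NADPH and then DTNB were added to start the reaction. Finally, TNB absorbance was monitored kinetically.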
HCV inh – blocks hepatitis C virus. Huh7.5.1 HCVcc-Cre infection, luciferase reporter, 44 h. Potency, µM (series often up to 41.8 µM), for the others: at the top dose activity change, negative = inhibition, hits mostly inhibitors. 340,000 compounds, 3.4% hits; note: potency is the fitted concentration of half-maximal effect; % is set by controls: 0 for no effect and ±100 for the full control effect
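Infectious HCVcc-Cre (~0.5 moi) was added to cells just after compound, with cells seeded 4 h earlier at 1,000 per well. Luciferase activity after 44 h culture reported infection; substrate was incubated 15 min at room temperature before reading.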
SARS PLP yeast – inhibitors of SARS-CoV papain-like protease in yeast. S. cerevisiae expressing SARS-CoV PLpro, growth rescue. AID 485353. Potency, µM (doses to about 32.9 µM), without a hit: at the top dose activity, positive = growth rescue, hits mostly activators. 330,000 compounds, 0.19% hits; calls by dose curve; note: potency is the fitted concentration of half-maximal effect; 0% is about no effect; nearly all actives have a fitted effect of over 55% in size
Pf growth 96h – inhibits malaria parasite growth, 96 h; Potency, µM (highest dose often 28.7 µM), for the others: at the highest dose activity change, negative = inhibition, most hits filed as inhibitors; P. falciparum luciferase reporter growth, 96 h; 320,000 compounds, 6.9% hits; note: potency is the fitted concentration of half-maximal effect; % is set by controls: 0 for no effect and ±100 for the full control effect
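P. falciparum expressing integrated firefly luciferase grown in erythrocytes (2% hematocrit, 0.05% parasitemia final) with compounds for 96 hours at 37 C, 5% CO2. Growth inhibition read as loss of luminescence after adding luciferase detection reagent.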
The depositor's hits bear a star; [ ] = another dose, or the depositor's remark. Unless noted, calls come from the whole dose curve; as a rule, active = well fitted curve in the direction sought with a large enough effect; inconclusive = small, poorly fitted or top-dose-only effect, or another doubt; inactive = no such curve, though single readings can be large; an effect the other way counts as inactive or inconclusive.

`CCOC(=O)c1cnc2ccccc2c1Nc1ccc(N2CCOCC2)cc1` gave HCMV inh 14 and Sm TGR block 10%.
For COc1ccc(NC(=O)Nc2nc3c(s2)CCCC3)cc1 the results were Pf growth 48h 97%, HCMV inh 89, Sm TGR block 0%, HCV inh -29%, SARS PLP yeast -46% and Pf growth 96h 13%.
COc1cccc(CNS(=O)(=O)c2ccc3c(c2)N(C)CCO3)c1 was read as Pf growth 48h 0%, HCMV inh inconclusive, Sm TGR block -1%, HCV inh -19%, SARS PLP yeast 2% and Pf growth 96h 0%.
O=C(c1ccc(S(=O)(=O)Cc2ccccc2Cl)c([N+](=O)[O-])c1)N1CCN(c2ccccn2)CC1 was read as Pf growth 48h inconclusive, HCMV inh -97*, Sm TGR block 7.9µM*, HCV inh inconclusive, SARS PLP yeast -1% and Pf growth 96h 13µM*.
Screening Cc1nc2ccc(NC(=S)N3CCN(c4ccccn4)CC3)cc2nc1C returned Pf growth 48h 1%, HCMV inh -29, Sm TGR block -7%, HCV inh -1%, SARS PLP yeast -14% and Pf growth 96h inconclusive.
`CC1CCC2(CC1)SCC(=O)N2c1ccccc1` (stereo unspecified) gave Pf growth 48h 2%, HCMV inh -12, Sm TGR block -3%, HCV inh 7%, SARS PLP yeast 25% and Pf growth 96h 93%.
For O[C@@](CCN1CCCC1)(c1ccccc1)C1CCCCC1 the results were Pf growth 48h -15%[12.8 µM] and Pf growth 96h 8%[12.8 µM].
Screening COC(=O)C1=C(C)NC(=O)/C1=C\c1cc(C)n(-c2cccc(C)c2)c1C returned HCMV inh -19, Sm TGR block 25µM*, HCV inh inconclusive, SARS PLP yeast -4% and Pf growth 96h inconclusive.
COc1ccccc1/C=N/NC(=O)C(=O)Nc1ccccc1OC(F)(F)C(F)F was read as Pf growth 48h -9%, HCMV inh inconclusive, Sm TGR block 0%, HCV inh 0%, SARS PLP yeast 20% and Pf growth 96h -2%.
Cc1ccc(N2C(N)=C(C#N)C(c3cccnc3)C3=C2CC(C)(C)CC3=O)cc1 (stereo unspecified) was read as Pf growth 48h inconclusive, HCMV inh inconclusive, Sm TGR block 40µM*, HCV inh inconclusive, SARS PLP yeast -1% and Pf growth 96h 34%.
For CN1CCN(c2ccc(S(=O)(=O)N3CCCCC3)cc2NC(=O)c2ccc3ccccc3c2)CC1 the results were Pf growth 48h 9.3µM*, HCMV inh -16, Sm TGR block -2%, HCV inh inconclusive, SARS PLP yeast -1% and Pf growth 96h 9.3µM*.
`C=CCN1C=C2C(=O)C(C)(OC(=O)C3CCCC3)C(=O)C(c3ccccc3)=C2C=C1CCCC(=O)OC` (stereo unspecified) gave Pf growth 48h inconclusive, HCMV inh 5, Sm TGR block inconclusive, HCV inh 6%, SARS PLP yeast -5% and Pf growth 96h inconclusive.
For Cc1cccc(NS(=O)(=O)c2cn(C)c(=O)n(C)c2=O)c1C the results were Pf growth 48h 42%, HCMV inh -10, Sm TGR block 6%, HCV inh 14%, SARS PLP yeast inconclusive and Pf growth 96h 35%.
Screening CC[n+]1c(/C=C2/C=C(C)CC(C)C2)sc2ccccc21 (stereo unspecified) returned Pf growth 48h inconclusive, HCMV inh -9, Sm TGR block 40µM*, HCV inh 3.5µM*, SARS PLP yeast 1% and Pf growth 96h inconclusive.
`Cc1ccc(NS(=O)(=O)c2ccc(C)c(C(=O)N3CCN(C)CC3)c2)cc1` gave Pf growth 48h 3%, HCMV inh -4, Sm TGR block 0%, HCV inh 26%, SARS PLP yeast 6% and Pf growth 96h 0%.
CCC(/C=C1\Sc2ccc(OC)cc2N1CCO)=C\c1sc2ccc(OC)cc2[n+]1CCO was read as Pf growth 48h 0.59µM*, HCMV inh -98*, Sm TGR block 11µM*, HCV inh 5µM*, SARS PLP yeast -57% and Pf growth 96h 7.4µM*.
`Cc1ccc(CN2CC(=O)N3[C@H]4c5ccccc5OC[C@@H]4[C@H](c4ccccc4)[C@]3(C)C2=O)cc1` gave Pf growth 48h 9.3µM*, HCMV inh -11, Sm TGR block 0%, HCV inh inconclusive, SARS PLP yeast -2% and Pf growth 96h inconclusive.
Cn1c(SCC(=O)N2CCCC2)nc2ccccc21 was read as Pf growth 48h 11%, HCMV inh -8, Sm TGR block 1%, HCV inh 3%, SARS PLP yeast -2% and Pf growth 96h -3%.
`COc1ccc(NC(=O)CCN2CCCCC2)cc1` gave Pf growth 48h 2%, HCMV inh 43, Sm TGR block 20%, HCV inh -3%, SARS PLP yeast 3% and Pf growth 96h 13µM*.
Screening Cc1cc(N2CCN(C(=O)c3ccco3)CC2)n2nc(-c3cccc(F)c3)cc2n1 returned Pf growth 48h inconclusive, HCMV inh -63*, Sm TGR block inconclusive, HCV inh 10µM*, SARS PLP yeast -3% and Pf growth 96h inconclusive.
Screening O=C(NC(N1CCCCCC1)C(Cl)(Cl)Cl)c1ccccc1Cl (stereo unspecified) returned Pf growth 48h 12%, HCMV inh 1, Sm TGR block inconclusive, HCV inh 18%, SARS PLP yeast -13% and Pf growth 96h -1%.
CCN(CC)S(=O)(=O)c1ccc(N2CCCC2)c(NC(=O)c2nn(C)c(=O)c3ccccc23)c1 was read as Pf growth 48h 13µM*, HCMV inh -10, Sm TGR block -36%, HCV inh inconclusive, SARS PLP yeast -12% and Pf growth 96h 13µM*.
Screening COc1ccccc1CNC(=O)COC(=O)COc1ccccc1Cc1ccccc1 returned Pf growth 48h 34%, HCMV inh -8, Sm TGR block 7%, HCV inh 2%, SARS PLP yeast -1% and Pf growth 96h 27%.
For CC(=O)Nc1ccc(S(=O)(=O)N2CCN(c3cc(C)ccc3C)CC2)cc1 the results were Pf growth 48h -20%, HCMV inh -19, Sm TGR block 0%, HCV inh -9%, SARS PLP yeast -30% and Pf growth 96h 13µM*.
For COc1ccc(Cl)cc1N1CC(c2nc3ccccc3[nH]2)CC1=O (stereo unspecified) the results were Pf growth 48h -1%, HCMV inh -99*, Sm TGR block -1%, HCV inh -10%, SARS PLP yeast -15% and Pf growth 96h -19%.
For CCOc1cccc(/C=C(/C#N)c2nc3ccccc3[nH]2)c1OCC(=O)O the results were Pf growth 48h 4%, HCMV inh -101*, Sm TGR block 0%, HCV inh 5%, SARS PLP yeast 5% and Pf growth 96h inconclusive.
